# Assay results: PubChem BioAssay (Tox21)
# “And” between values parts separate entries of the source, which are not always exact repeats. Equal values may be shown once. Results filed as inconclusive are left out. A call without a number means that no potency is given here. The source made the active and inactive calls. Unless noted, calls follow the shape of the full dose curve.
# Target: Acetylcholinesterase (Homo sapiens) (UniProt P22303)
# Assay: Acetylcholinesterase (AChE) small molecule antagonists: fluorescence cell-based qHTS assay (AID 1347398); also: nearly all actives have a fitted effect of over 50% in size
# Settings: SH-SY5Y cells; Potency: AChE activity; series mostly up to 115 µM
# How it was run: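 SH-SY5Y, 2,000 cells/well, attached overnight; cmpd 30 min 37 C; acetylthiocholine/Thiolite Green cocktail 40 min RT; fluorescence Ex/Em 490/520 nm.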
# Potency is read from the fitted curve at half-maximal effect.
# Acetylcholinesterase (Homo sapiens), sequence (P22303 whole entry, looked up): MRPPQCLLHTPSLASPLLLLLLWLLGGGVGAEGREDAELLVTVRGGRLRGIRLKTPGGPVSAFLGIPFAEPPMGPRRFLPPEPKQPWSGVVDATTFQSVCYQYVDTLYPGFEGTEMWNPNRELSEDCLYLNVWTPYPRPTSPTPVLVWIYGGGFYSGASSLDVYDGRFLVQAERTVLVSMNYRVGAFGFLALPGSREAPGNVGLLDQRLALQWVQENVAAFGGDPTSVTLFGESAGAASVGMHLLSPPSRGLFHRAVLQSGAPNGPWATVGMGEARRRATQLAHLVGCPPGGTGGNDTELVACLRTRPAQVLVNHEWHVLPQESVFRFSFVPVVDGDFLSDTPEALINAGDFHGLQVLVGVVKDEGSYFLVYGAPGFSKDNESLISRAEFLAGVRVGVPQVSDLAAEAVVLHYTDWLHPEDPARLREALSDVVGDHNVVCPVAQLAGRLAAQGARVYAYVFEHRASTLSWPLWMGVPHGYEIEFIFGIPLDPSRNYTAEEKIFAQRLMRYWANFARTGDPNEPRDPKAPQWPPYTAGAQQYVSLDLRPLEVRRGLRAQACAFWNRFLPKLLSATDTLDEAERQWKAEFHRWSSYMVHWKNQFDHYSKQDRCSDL
row,Compound,Potency
1,Cc1cc(=O)[nH]o1,inactive
2,CN1C[C@H](CNC(=O)OCc2ccccc2)C[C@@H]2c3cccc4c3c(cn4C)C[C@H]21,0.871 µM (active)
3,CCCN(CCC)c1c([N+](=O)[O-])cc(S(C)(=O)=O)cc1[N+](=O)[O-],inactive
4,CCOP(=S)(Oc1ccc([N+](=O)[O-])cc1)c1ccccc1 (stereo unspecified),inactive
5,Clc1cccc(SC2CCNCC2)n1,inactive
6,ClCc1ccccc1,inactive
7,COCCOCCO,inactive
8,O=[N+]([O-])c1ccccc1CCl,inactive
9,ClP(Cl)(Cl)(Cl)Cl,inactive
10,Brc1ccccc1,inactive

# Target: Acetylcholinesterase (Homo sapiens) (UniProt P22303)
# Assay: Acetylcholinesterase (AChE) small molecule antagonists: enzyme-based qHTS assay with human liver microsomes (AID 1347399); also: nearly all actives have a fitted effect of over 60% in size
# Settings: Potency: qHTS inhibition; series mostly up to 115 µM
# How it was run: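 Recombinant human AChE (50 mU/mL in the enzyme mix) and human liver microsomes (0.25 mg/mL final) were preincubated with compound and NADPH (0.25 mg/mL final) for 30 min at 37 C. Acetylthiocholine/DTNB was then added; thiocholine was read colorimetrically after 10 min at room temperature.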
row,Compound,Potency
1,Cc1cc(=O)[nH]o1,inactive
2,COP(=S)(Oc1cc(Cl)c(Br)cc1Cl)c1ccccc1 (stereo unspecified),8.94 µM (active)
3,Clc1ccc(C2(Cn3cncn3)CC(Br)CO2)c(Cl)c1 (stereo unspecified),inactive
4,CCOP(=S)(OCC)SCSCC,inactive
5,COc1c(C(C)(C)C)cc([N+](=O)[O-])c(C)c1[N+](=O)[O-],inactive
6,O=C1C(=O)c2cccc3cccc1c23,inactive
7,CCOC(=O)[C@]1(c2ccccc2)Oc2ccccc2[C@@H]1N,inactive
8,CCOC(=O)C(Cl)C(C)=O (stereo unspecified),inactive
9,CN1C[C@H](CNC(=O)OCc2ccccc2)C[C@@H]2c3cccc4c3c(cn4C)C[C@H]21,30.9 µM (active)
10,CCCN(CCC)c1c([N+](=O)[O-])cc(S(C)(=O)=O)cc1[N+](=O)[O-],inactive
11,COP(=S)(OC)Oc1cc(Cl)c(I)cc1Cl,inactive
12,Clc1cccc(SC2CCNCC2)n1,inactive
13,CCC(C)(NC(=O)c1cc(Cl)c(C)c(Cl)c1)C(=O)CCl (stereo unspecified),inactive
14,ClCc1ccccc1,inactive
15,CCC(COC(=O)c1cc(OC)c(OC)c(OC)c1)(c1ccccc1)N(C)C (stereo unspecified),inactive
16,CN(N=O)c1ccc([N+](=O)[O-])cc1,inactive
17,CC(C)N(C(=O)COc1nnc(C(F)(F)F)s1)c1ccc(F)cc1,inactive
18,COCCOCCO,inactive
19,O=[N+]([O-])c1ccccc1CCl,inactive
20,ClP(Cl)(Cl)(Cl)Cl,inactive
21,CCCCc1c(C)nc(NCC)nc1OS(=O)(=O)N(C)C,inactive
22,Nc1nc(=S)[nH][nH]1,inactive
23,Brc1ccccc1,inactive

# Target: Cytochrome P450 2D6 (Homo sapiens) (UniProt P10635)
# Sequence (P10635 whole entry, looked up): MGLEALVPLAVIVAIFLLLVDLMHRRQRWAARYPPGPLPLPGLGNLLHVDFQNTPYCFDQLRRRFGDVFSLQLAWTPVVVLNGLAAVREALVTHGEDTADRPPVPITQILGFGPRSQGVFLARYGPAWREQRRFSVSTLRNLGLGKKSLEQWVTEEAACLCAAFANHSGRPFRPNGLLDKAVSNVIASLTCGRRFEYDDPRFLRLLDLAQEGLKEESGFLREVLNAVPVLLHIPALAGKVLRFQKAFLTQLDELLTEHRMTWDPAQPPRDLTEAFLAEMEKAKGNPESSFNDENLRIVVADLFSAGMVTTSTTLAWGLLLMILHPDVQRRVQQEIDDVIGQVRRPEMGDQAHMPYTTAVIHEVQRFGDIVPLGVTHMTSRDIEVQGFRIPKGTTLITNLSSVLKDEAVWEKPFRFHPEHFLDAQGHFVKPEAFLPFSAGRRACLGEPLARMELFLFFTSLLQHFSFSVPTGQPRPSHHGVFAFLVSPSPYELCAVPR
# Assay: Cytochrome P450 Family 2 Subfamily D Member 6 (CYP2D6) small molecule antagonists: luciferase reporter qHTS assay (AID 1671196; active = well fitted inhibition curve with a large enough effect in the repeat runs; also: nearly all actives have a fitted effect of over 50% in size)
# Settings: P450-Glo CYP2D6 enzyme assay, luciferin luminescence, 1 h; series mostly up to 115 µM
# How it was run: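 CYP2D6 activity was followed as luminescence from its luciferin product after a 1 h NADPH-driven reaction at room temperature. Enzyme-substrate mix and compound were pre-incubated for 10 min, and the signal was read 20 min after adding detection reagent.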
row,Compound,Potency
1,CCOP(=S)(OCC)Oc1cc(Cl)c(Br)cc1Cl,inactive
2,Clc1ccc(C2(Cn3cncn3)CC(Br)CO2)c(Cl)c1 (stereo unspecified),31.5 µM (active)
3,O=C(N[C@H](c1ccccc1)[C@@H]1CN2CCC1CC2)c1c(Cl)ccc(C(F)(F)F)c1Cl,2.56 µM (active)
4,COP(=S)(OC)Oc1cc(Cl)c(I)cc1Cl,inactive
5,CCOP(=O)(OCC)Oc1ccc([N+](=O)[O-])cc1,1.61 µM (active) and 1.59 µM (active)
6,C#CCOC(C(=O)OCCN(C)C)(c1ccccc1)c1ccccc1,3.47 µM (active)
7,CCC(COC(=O)c1cc(OC)c(OC)c(OC)c1)(c1ccccc1)N(C)C (stereo unspecified),0.55 µM (active)
8,CCOP(=O)(OCC)O/C(=C/Cl)c1ccc(Cl)cc1Cl,39.9 µM (active)
